Laboratory results reported in publication PMC7862700, “An all-to-all approach to the identification of sequence-specific readers for epigenetic DNA modifications on cytosine”.

How the values were obtained:
Experiment in all cases: DAPPL (digital affinity profiling via proximity ligation, sequencing); 10 mM Tris-HCl pH 7.5, 50 mM NaCl, 1 mM DTT, 4% glycerol, room temperature, 30 min; GST-TFs on glutathione beads, 16-mer random dsDNA library, 0.1% formaldehyde crosslink after washing; high values mean tight binding
FLI1 = biological target: T1, FLI1 (Homo sapiens, UniProt Q01543 1-452); conditions: protein: recombinant; tags: N-terminal GST; dsDNA, one strand shown
T1 sequence: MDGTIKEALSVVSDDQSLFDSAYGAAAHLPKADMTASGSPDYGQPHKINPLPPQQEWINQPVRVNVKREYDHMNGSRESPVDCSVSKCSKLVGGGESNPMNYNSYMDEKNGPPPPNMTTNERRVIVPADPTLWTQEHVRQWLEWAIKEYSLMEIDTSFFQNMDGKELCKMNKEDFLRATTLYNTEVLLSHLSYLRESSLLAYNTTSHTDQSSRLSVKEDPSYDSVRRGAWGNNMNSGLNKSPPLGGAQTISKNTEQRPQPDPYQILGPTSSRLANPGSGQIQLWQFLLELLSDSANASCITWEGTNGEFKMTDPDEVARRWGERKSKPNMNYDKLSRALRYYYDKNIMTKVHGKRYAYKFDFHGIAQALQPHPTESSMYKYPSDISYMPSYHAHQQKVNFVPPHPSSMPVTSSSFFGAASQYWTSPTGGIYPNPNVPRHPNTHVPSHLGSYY
Summary of the method: (§1)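 Binding signal is given per hexamer as its read frequency for a factor divided by its frequency in the tag-only sample. GST-fused human transcription factors were expressed in yeast, captured on glutathione beads, barcoded with DNA and pooled with that sample, then incubated with 200 nmole of a 16-mer random double-stranded DNA library in Tris/NaCl/DTT/glycerol buffer for 30 min at room temperature. The pools were then washed, crosslinked, proximity-ligated, amplified by PCR and sequenced on an Illumina NextSeq500.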

ELK1 = biological target: T2, ELK1 (Homo sapiens, UniProt P19419 1-428); conditions: protein: recombinant; tags: N-terminal GST; dsDNA, one strand shown
T2 sequence: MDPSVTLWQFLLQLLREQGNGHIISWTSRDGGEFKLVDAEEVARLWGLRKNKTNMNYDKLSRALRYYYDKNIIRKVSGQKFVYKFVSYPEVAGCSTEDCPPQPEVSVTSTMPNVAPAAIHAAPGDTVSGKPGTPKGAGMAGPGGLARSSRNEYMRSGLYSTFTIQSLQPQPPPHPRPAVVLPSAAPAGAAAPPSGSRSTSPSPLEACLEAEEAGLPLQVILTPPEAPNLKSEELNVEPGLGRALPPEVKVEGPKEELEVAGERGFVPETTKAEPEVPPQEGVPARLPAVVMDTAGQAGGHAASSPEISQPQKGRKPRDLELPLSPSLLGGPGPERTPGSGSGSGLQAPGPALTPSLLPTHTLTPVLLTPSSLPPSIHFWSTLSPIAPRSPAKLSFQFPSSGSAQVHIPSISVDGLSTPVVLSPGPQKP
Summary of the method: as §1

GABPA = biological target: T3, GABPA (Homo sapiens, UniProt Q06546 1-454); conditions: protein: recombinant; tags: N-terminal GST; dsDNA, one strand shown
T3 sequence: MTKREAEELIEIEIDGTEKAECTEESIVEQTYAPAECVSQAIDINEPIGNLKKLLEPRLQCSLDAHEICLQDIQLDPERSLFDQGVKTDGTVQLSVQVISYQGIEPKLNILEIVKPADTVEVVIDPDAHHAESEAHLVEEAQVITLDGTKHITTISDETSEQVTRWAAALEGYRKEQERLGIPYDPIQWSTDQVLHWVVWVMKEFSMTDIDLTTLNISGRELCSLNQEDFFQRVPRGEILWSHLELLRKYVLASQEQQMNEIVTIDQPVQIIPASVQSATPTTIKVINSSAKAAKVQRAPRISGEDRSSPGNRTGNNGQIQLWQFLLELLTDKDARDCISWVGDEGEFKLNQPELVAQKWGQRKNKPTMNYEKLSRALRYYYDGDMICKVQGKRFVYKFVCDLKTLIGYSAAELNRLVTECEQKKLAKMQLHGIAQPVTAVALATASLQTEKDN
Summary of the method: as §1

ERG = biological target: T4, ERG (Homo sapiens, UniProt P11308 1-479); conditions: protein: recombinant; tags: N-terminal GST; dsDNA, one strand shown
T4 sequence: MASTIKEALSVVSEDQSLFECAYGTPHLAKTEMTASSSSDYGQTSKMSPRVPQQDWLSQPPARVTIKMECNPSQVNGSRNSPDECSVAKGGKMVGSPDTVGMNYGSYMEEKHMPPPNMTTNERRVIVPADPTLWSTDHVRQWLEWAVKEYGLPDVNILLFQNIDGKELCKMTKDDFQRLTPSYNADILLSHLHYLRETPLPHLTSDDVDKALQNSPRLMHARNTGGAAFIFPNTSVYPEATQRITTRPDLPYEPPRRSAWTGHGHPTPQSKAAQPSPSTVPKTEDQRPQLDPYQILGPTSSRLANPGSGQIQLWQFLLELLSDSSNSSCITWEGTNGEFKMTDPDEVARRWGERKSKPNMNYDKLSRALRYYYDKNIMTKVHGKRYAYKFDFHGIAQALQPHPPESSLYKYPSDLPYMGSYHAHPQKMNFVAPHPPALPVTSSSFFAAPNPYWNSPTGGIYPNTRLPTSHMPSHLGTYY
Summary of the method: as §1

ELF1 = ELF1 (Homo sapiens, UniProt P32519 1-619); conditions: protein: recombinant; tags: N-terminal GST; dsDNA, one strand shown
ELF1, sequence (P32519 whole entry): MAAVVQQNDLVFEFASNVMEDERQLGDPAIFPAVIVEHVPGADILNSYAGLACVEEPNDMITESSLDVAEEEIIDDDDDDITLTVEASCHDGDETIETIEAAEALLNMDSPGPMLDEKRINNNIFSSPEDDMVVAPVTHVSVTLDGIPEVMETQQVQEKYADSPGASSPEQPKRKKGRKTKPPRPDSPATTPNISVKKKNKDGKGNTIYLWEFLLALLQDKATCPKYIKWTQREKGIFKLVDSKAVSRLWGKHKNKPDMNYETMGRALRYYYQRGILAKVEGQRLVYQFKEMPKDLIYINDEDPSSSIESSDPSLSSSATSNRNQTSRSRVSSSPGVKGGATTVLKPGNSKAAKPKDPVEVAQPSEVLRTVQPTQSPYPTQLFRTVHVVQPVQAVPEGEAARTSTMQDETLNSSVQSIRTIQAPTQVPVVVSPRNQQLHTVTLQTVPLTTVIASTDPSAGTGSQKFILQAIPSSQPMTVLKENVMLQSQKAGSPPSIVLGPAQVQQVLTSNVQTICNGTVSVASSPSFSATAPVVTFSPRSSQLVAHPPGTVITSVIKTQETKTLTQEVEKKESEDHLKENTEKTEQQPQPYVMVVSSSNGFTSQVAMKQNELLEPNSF
Summary of the method: as §1

EHF = biological target: T5, EHF (Homo sapiens, UniProt Q9NZC4 1-300); conditions: protein: recombinant; tags: N-terminal GST; dsDNA, one strand shown
T5 sequence: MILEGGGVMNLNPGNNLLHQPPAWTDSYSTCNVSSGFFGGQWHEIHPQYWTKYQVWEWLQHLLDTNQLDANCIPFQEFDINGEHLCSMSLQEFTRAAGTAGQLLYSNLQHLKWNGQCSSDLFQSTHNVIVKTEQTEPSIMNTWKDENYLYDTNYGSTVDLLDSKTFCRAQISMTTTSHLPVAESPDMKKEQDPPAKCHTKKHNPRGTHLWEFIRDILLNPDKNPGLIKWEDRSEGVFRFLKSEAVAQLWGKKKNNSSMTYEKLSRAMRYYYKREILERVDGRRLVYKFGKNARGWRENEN
Summary of the method: as §1

SPI1 = SPI1 (Homo sapiens, UniProt P17947 1-270); conditions: protein: recombinant; tags: N-terminal GST; dsDNA, one strand shown
Summary of the method: as §1

SPIB = SPIB (Homo sapiens, UniProt Q01892 1-262); conditions: protein: recombinant; tags: N-terminal GST; dsDNA, one strand shown
SPIB, sequence (Q01892 whole entry): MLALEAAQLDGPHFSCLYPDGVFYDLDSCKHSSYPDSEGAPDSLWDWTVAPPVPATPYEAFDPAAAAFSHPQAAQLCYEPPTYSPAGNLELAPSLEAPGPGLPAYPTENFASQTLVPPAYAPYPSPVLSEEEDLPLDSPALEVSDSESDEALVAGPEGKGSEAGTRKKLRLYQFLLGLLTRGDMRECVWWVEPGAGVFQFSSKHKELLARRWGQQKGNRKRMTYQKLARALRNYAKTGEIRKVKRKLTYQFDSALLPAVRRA
Summary of the method: as §1

ELK3 = biological target: T6, ELK3 (Homo sapiens, UniProt P41970 1-407); conditions: protein: recombinant; tags: N-terminal GST; dsDNA, one strand shown
T6 sequence: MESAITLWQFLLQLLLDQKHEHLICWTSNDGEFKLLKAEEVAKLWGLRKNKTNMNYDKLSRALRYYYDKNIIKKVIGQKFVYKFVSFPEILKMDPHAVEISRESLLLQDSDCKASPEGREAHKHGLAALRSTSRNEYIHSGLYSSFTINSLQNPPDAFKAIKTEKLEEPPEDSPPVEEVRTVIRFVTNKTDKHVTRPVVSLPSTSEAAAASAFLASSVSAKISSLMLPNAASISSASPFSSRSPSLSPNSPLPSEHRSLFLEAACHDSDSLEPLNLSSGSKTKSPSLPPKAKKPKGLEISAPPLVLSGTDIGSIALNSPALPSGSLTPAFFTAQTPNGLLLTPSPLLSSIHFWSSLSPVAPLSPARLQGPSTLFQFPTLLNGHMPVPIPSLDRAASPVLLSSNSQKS
Summary of the method: as §1

FEV = biological target: T7, FEV (Homo sapiens, UniProt Q99581 1-238); conditions: protein: recombinant; tags: N-terminal GST; dsDNA, one strand shown
T7 sequence: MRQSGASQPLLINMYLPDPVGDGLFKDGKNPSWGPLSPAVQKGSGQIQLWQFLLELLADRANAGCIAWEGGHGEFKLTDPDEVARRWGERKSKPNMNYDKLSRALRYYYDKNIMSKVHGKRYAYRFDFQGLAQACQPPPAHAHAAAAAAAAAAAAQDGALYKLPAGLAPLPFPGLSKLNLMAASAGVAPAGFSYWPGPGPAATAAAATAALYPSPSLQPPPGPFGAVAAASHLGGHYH
Summary of the method: as §1

ETV5 = ETV5 (Homo sapiens, UniProt P41161 1-510); conditions: protein: recombinant; tags: N-terminal GST; dsDNA, one strand shown
ETV5, sequence (P41161 whole entry): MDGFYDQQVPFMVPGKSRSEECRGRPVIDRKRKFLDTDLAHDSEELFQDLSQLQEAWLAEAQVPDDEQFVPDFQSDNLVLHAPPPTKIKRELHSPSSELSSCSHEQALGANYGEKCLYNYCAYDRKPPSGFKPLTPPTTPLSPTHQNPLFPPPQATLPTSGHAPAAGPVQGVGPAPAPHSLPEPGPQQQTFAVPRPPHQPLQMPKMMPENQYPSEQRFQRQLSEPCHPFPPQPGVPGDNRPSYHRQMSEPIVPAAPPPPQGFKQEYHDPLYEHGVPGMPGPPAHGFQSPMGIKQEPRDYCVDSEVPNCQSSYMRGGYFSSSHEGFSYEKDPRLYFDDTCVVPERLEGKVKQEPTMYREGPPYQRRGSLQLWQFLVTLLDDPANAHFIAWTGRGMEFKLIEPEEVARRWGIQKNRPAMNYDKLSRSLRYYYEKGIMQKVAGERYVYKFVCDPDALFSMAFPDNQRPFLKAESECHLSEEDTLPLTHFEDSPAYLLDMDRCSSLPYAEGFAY
Summary of the method: as §1

HSF1 = HSF1 (Homo sapiens, UniProt Q00613 1-529); conditions: protein: recombinant; tags: N-terminal GST; chain copies: 3; dsDNA, one strand shown
HSF1, sequence (Q00613 whole entry): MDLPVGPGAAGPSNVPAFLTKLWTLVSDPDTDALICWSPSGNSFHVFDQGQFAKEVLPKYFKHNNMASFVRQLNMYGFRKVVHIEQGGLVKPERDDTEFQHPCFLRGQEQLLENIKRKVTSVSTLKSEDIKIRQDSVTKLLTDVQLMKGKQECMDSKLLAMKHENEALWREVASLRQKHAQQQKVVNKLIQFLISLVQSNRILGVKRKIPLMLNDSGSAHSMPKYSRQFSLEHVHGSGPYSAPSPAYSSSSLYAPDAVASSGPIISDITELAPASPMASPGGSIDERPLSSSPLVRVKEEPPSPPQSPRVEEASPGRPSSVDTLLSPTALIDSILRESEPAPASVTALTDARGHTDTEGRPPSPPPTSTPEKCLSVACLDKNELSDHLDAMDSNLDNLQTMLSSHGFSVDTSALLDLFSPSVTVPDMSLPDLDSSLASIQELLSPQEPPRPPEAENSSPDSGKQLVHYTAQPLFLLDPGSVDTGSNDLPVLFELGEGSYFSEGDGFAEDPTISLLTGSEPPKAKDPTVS
Summary of the method: as §1

SPIC = biological target: T8, SPIC (Homo sapiens, UniProt Q8N5J4 1-248); conditions: protein: recombinant; tags: N-terminal GST; dsDNA, one strand shown
T8 sequence: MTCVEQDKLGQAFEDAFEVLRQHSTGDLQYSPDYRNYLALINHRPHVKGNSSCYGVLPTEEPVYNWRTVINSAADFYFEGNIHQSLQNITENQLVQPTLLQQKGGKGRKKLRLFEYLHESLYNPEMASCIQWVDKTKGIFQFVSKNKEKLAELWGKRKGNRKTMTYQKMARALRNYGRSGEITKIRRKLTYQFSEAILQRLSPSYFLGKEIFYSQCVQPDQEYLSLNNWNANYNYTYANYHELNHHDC
Summary of the method: as §1

ELF4 = ELF4 (Homo sapiens, UniProt Q99607 1-663); conditions: protein: recombinant; tags: N-terminal GST; dsDNA, one strand shown
ELF4, sequence (Q99607 whole entry): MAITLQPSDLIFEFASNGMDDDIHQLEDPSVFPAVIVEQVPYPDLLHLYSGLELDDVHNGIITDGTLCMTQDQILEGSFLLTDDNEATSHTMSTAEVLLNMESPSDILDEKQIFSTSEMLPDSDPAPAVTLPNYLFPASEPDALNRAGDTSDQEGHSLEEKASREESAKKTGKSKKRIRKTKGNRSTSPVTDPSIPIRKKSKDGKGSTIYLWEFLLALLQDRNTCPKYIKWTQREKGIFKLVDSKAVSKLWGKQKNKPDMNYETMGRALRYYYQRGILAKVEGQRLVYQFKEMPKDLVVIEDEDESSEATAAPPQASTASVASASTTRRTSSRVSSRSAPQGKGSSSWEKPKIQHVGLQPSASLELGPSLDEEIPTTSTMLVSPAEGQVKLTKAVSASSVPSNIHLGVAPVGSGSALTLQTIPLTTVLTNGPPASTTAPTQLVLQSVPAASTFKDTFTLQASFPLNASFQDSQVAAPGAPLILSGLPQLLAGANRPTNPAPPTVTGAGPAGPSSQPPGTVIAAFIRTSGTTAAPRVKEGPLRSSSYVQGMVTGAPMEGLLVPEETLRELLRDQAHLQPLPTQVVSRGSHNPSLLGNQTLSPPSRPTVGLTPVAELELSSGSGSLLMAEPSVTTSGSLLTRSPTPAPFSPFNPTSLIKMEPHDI
Summary of the method: as §1

ELK4 = biological target: T9, ELK4 (Homo sapiens, UniProt P28324-2 1-405); conditions: protein: recombinant; tags: N-terminal GST; dsDNA, one strand shown
T9 sequence: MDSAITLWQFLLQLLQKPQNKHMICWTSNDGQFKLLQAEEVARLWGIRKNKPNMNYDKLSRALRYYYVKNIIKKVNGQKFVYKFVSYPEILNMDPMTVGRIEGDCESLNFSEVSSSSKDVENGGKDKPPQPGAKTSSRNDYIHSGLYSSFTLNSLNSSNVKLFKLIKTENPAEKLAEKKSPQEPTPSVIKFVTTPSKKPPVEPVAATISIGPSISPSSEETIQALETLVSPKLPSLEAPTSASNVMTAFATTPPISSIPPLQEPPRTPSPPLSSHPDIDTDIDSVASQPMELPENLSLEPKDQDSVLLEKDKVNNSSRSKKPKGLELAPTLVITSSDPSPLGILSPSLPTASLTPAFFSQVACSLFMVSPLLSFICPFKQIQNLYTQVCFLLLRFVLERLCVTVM
Summary of the method: as §1

ETV2 = biological target: T10, ETV2 (Homo sapiens, UniProt O00321 1-342); conditions: protein: recombinant; tags: N-terminal GST; dsDNA, one strand shown
T10 sequence: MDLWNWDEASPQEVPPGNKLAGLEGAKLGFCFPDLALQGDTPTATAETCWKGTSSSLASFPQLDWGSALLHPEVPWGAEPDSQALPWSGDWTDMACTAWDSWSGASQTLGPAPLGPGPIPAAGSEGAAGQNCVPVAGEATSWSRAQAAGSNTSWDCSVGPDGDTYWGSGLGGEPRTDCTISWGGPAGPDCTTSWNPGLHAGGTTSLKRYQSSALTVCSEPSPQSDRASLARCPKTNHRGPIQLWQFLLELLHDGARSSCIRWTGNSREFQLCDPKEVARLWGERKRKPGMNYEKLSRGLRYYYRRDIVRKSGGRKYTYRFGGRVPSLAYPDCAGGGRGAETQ
Summary of the method: as §1

ELF3 = biological target: T11, ELF3 (Homo sapiens, UniProt P78545 1-371); conditions: protein: recombinant; tags: N-terminal GST; dsDNA, one strand shown
T11 sequence: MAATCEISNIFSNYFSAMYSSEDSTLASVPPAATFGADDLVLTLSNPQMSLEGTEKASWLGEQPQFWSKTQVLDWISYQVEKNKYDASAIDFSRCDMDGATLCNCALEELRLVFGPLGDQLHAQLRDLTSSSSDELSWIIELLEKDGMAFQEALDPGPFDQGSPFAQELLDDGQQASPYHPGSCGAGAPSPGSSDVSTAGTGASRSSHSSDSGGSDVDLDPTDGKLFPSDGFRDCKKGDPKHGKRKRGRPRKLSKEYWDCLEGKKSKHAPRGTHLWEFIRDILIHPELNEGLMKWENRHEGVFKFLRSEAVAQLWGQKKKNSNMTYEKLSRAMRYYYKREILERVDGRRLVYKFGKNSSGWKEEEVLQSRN
Summary of the method: as §1

CRX = CRX (Homo sapiens, UniProt O43186 1-299); conditions: protein: recombinant; tags: N-terminal GST; dsDNA, one strand shown
CRX, sequence (O43186 whole entry): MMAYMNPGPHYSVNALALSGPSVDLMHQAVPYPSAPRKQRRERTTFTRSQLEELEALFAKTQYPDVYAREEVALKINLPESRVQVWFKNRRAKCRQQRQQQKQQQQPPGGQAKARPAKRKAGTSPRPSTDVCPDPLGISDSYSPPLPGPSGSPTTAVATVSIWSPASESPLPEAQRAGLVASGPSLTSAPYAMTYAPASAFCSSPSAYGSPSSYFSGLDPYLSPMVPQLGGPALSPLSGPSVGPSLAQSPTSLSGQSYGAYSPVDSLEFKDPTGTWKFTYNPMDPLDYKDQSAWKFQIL
Summary of the method: as §1

ETV1 = ETV1 (Homo sapiens, UniProt P50549 1-477); conditions: protein: recombinant; tags: N-terminal GST; dsDNA, one strand shown
ETV1, sequence (P50549 whole entry): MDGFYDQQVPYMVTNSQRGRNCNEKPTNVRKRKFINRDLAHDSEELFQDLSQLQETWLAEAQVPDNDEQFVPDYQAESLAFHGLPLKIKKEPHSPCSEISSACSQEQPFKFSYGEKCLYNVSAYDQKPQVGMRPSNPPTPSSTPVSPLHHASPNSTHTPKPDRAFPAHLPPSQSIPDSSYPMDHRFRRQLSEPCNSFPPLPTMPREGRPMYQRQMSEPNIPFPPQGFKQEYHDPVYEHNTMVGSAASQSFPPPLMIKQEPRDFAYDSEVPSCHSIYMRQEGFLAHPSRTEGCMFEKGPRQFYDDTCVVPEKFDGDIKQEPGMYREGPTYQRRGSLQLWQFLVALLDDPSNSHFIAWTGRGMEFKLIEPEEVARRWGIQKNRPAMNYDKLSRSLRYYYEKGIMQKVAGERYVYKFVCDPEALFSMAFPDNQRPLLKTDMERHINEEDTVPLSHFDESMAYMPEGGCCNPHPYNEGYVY
Summary of the method: as §1

ATCGAA
binding signal (FLI1): 1.11 fold enrichment (6-mer frequency, TF over GST control)
binding signal (ELK1): 1.12 fold enrichment (6-mer frequency, TF over GST control)
binding signal (GABPA): 1.1 fold enrichment (6-mer frequency, TF over GST control)
binding signal (ERG): 1.1 fold enrichment (6-mer frequency, TF over GST control)
binding signal (ELF1): 1.14 fold enrichment (6-mer frequency, TF over GST control)
binding signal (EHF): 1.16 fold enrichment (6-mer frequency, TF over GST control)
binding signal (SPI1): 1.13 fold enrichment (6-mer frequency, TF over GST control)
binding signal (SPIB): 1.18 fold enrichment (6-mer frequency, TF over GST control)
binding signal (ELK3): 1.08 fold enrichment (6-mer frequency, TF over GST control)
binding signal (FEV): 1.08 fold enrichment (6-mer frequency, TF over GST control)
binding signal (ETV5): 1.16 fold enrichment (6-mer frequency, TF over GST control)
binding signal (HSF1): 1.87 fold enrichment (6-mer frequency, TF over GST control)
binding signal (SPIC): 1.11 fold enrichment (6-mer frequency, TF over GST control)
binding signal (ELF4): 1.14 fold enrichment (6-mer frequency, TF over GST control)
binding signal (ELK4): 1.14 fold enrichment (6-mer frequency, TF over GST control)
binding signal (ETV2): 1.07 fold enrichment (6-mer frequency, TF over GST control)
binding signal (ELF3): 1.07 fold enrichment (6-mer frequency, TF over GST control)
binding signal (CRX): 1.31 fold enrichment (6-mer frequency, TF over GST control)
binding signal (ETV1): 1.13 fold enrichment (6-mer frequency, TF over GST control)
